In paper PMC7819943, “Rice protein-binding microarrays: a tool to detect cis-acting elements near promoter regions in rice” one finds binding signal data, which are given here for 57 sequences.

In all, about 68,000 sequences were measured (“fluorescence intensity (a.u.)”: median about 9,100, highest 2% from about 16,000 on). The entries come from a sample that favours the highest values as a whole.

OsWRKY34, sequence (Q0JBA9 entry or part of it): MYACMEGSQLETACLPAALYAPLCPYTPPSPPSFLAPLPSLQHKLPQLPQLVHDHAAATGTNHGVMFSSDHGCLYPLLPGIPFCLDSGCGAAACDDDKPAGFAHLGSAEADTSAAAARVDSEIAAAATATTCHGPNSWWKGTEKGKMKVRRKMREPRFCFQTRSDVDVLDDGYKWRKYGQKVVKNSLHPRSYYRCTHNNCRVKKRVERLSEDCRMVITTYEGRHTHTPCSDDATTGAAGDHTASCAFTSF

The assay concerns the target OsWRKY34 (Oryza sativa, UniProt Q0JBA9 1-250). The assay is described as follows: protein-binding microarray (RPBM); PBS, 2% BSA, 51.3 ng/ul salmon testes DNA, 50 uM zinc acetate, 200 nM TF, 25 C, 1 h; high values mean tight binding. The following applies: protein: recombinant; tags: N-terminal polyhistidine and DsRed monomer fusion (pET32a); label: CyDye5-dUTP incorporated in the synthesized complementary strand; 3' TTTTT single-stranded linker to array surface; dsDNA, one strand shown. In short, it runs like this:
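Transcription factors were each fused at the N-terminus to a polyhistidine tag plus DsRed and expressed in E. coli BL21-CodonPlus before Ni–NTA purification. Binding to a double-stranded custom Agilent array was carried out with 200 nM protein at 25 °C for 1 h in PBS, 2% BSA, salmon testes DNA and 50 µM zinc acetate. The binding signal is per-feature fluorescence intensity, in arbitrary units, on an Axon 4000B scanner.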
“CAAGGAGGGAGTTGATGGTGGGATTGATCATGGGAGTTATCGGAGTCACCTAGTGCAG”: the binding signal was 8560 fluorescence intensity (a.u.).

With “GTGGTGGAGGAGGAGGAGGAGGATGAGGAGGAAGCGGCTGCGGAGTCACCTAGTGCAG”, the binding signal is 8570 fluorescence intensity (a.u.).

Consider “CTGAGAATTTAGGACCTGATCACTTTTATGACATTTTCAACGGAGTCACCTAGTGCAG”, for which the binding signal is 8610 fluorescence intensity (a.u.).

On to “CCCTTTCCTTTTCTTTTTTTTTCTCATTTTATCCACAATTCGGAGTCACCTAGTGCAG”, for which the binding signal is 9870 fluorescence intensity (a.u.).

Consider “CTGCTAGCCCGGTTAATCTACCAAAACCCGTCTTGATTTACGGAGTCACCTAGTGCAG”, for which the binding signal is 9070 fluorescence intensity (a.u.).

Regarding “GTCTTCTCTGTTCTTCTTCAGATGGCGAAAGCTCTCACCACGGAGTCACCTAGTGCAG”, the binding signal was 10400 fluorescence intensity (a.u.).

For “ATTGGGTTGATATTATATTGGCAGGGCCAGAAAGTTTTACCGGAGTCACCTAGTGCAG”, the binding signal is 8580 fluorescence intensity (a.u.).

Turning to “GTGTGTTGGTTGTCACAGTACTGTGTGGTGGTGGTGGAAGCGGAGTCACCTAGTGCAG”, the binding signal is 9220 fluorescence intensity (a.u.).

With “GACACATCTTAGTTTCATGAATTTGCACAAGAATTGCATGCGGAGTCACCTAGTGCAG”, the binding signal was 10800 fluorescence intensity (a.u.).

Regarding “AACATATAAACTCAAATCTCCAATTGTTTCCGCTACAAATCGGAGTCACCTAGTGCAG”, the binding signal was 8100 fluorescence intensity (a.u.).

With “AGTAGTCCTTCAAGCTCCAATCATATACCCCTGATACTAACGGAGTCACCTAGTGCAG”, the binding signal was 8300 fluorescence intensity (a.u.).

With “TACACCCTTGGGCCCACCTGTCAACCTCTCACCCTATATTCGGAGTCACCTAGTGCAG”, the binding signal is 11900 fluorescence intensity (a.u.).

As for “CTGTTGACTATCCATGCCATTTTTACCGATTAGTCTATCTCGGAGTCACCTAGTGCAG”, the binding signal is 13800 fluorescence intensity (a.u.).

In the case of “GGAGGAGGAGGTGGTGGTGGTGGTGAAGCCGCGGAGGTGCCGGAGTCACCTAGTGCAG”, the binding signal was 18000 fluorescence intensity (a.u.).

On to “CCTCGGCCTATAGTGTTGGGTTTGGGTGTTGGTTTTTCCCCGGAGTCACCTAGTGCAG”, for which the binding signal is 15600 fluorescence intensity (a.u.).

“GAGGAGAGAGAGAGAGAGTGGTGGTGGTGGTGGTGAGATGCGGAGTCACCTAGTGCAG”: the binding signal is 8460 fluorescence intensity (a.u.).

For “TCGGTTTCATACGTGGGGTCTGTTGGTGGAGGTGTTGCCACGGAGTCACCTAGTGCAG”, the binding signal is 9440 fluorescence intensity (a.u.).

For the sequence “TACATTGTTAGTACTGTTTGGTGTAACTATTTTTTTATAACGGAGTCACCTAGTGCAG”, the binding signal is 8180 fluorescence intensity (a.u.).

As to “GGTCATACTCTCTTCGTCCCATTTAATGTACAATCATGCTCGGAGTCACCTAGTGCAG”, the binding signal was 8860 fluorescence intensity (a.u.).

As to “TACTGCAACTCTGCAAGCACATTGATCAATCGATCAATCCCGGAGTCACCTAGTGCAG”, the binding signal is 8450 fluorescence intensity (a.u.).

Take “TTTTTTTCTTTCCGTATCTTTTTCTTTTTTTGGTTTTTTACGGAGTCACCTAGTGCAG”: the binding signal is 8410 fluorescence intensity (a.u.).

“AGAGGAGACAGAACCCCTGACTTTATACAGTTTGCAGTTACGGAGTCACCTAGTGCAG”: the binding signal was 8340 fluorescence intensity (a.u.).

As to “GTTGCAAAAGAGGCCTCTGACATGGTTCTTGCTGATGACACGGAGTCACCTAGTGCAG”, the binding signal was 8450 fluorescence intensity (a.u.).

As to “ATTATTGTTGTACAGTTCTTGCCTACAGTTCGGTTTTTCTCGGAGTCACCTAGTGCAG”, the binding signal was 19700 fluorescence intensity (a.u.).

As to “TGACTTTTTAGTACGTGTTTGATCATTCGTCTTATTCAAACGGAGTCACCTAGTGCAG”, the binding signal is 10800 fluorescence intensity (a.u.).

As for “AGAAGGAGGAGGAGGAGGAGGAGGAGGAGGGGAGGAGAGCCGGAGTCACCTAGTGCAG”, the binding signal is 10400 fluorescence intensity (a.u.).

With “GTTGGGGAGCGGGGTGTGTGTGCCAGGCGCTCGGGCGGGGCGGAGTCACCTAGTGCAG”, the binding signal was 19500 fluorescence intensity (a.u.).

On to “TATGTTCGGTATCGTATTAAATCTACTCCTATTTGTACCTCGGAGTCACCTAGTGCAG”, for which the binding signal was 8570 fluorescence intensity (a.u.).

In the case of “GCATGGTGGCGGCGGGAAGGAGGAGTGGGGCGGCGGGTGCCGGAGTCACCTAGTGCAG”, the binding signal was 16100 fluorescence intensity (a.u.).

“TTCGTTTTGACTTTTTTCTTAGTAAAACTTTTATGTTTGACGGAGTCACCTAGTGCAG”: the binding signal was 11600 fluorescence intensity (a.u.).

For the sequence “GGTTTCTTGGATTGGGCTGTGGCTGGCGTTGGTCGGAGGACGGAGTCACCTAGTGCAG”, the binding signal is 19100 fluorescence intensity (a.u.).

On to “GGACCGTTCACTAACCCCGTAACCGTGTCGCGCGCGCAACCGGAGTCACCTAGTGCAG”, for which the binding signal is 9590 fluorescence intensity (a.u.).

Regarding “AGGTCTTTTTCACGTCGCAACCATGGCTTCAAATTTTGCTCGGAGTCACCTAGTGCAG”, the binding signal was 11900 fluorescence intensity (a.u.).

Regarding “AATTCGGGGTTTGGGGCCGCGGAGGGGTGCTTACGTGAGTCGGAGTCACCTAGTGCAG”, the binding signal is 15100 fluorescence intensity (a.u.).

Take “AGGTAGTCAAGGTGGACTTATTCCTTTTGTTTCTTCCATTCGGAGTCACCTAGTGCAG”: the binding signal is 8900 fluorescence intensity (a.u.).

On to “TGCAGATTTGGTTTTTCTTTTTTTTCGCACGTTCTCTTTCCGGAGTCACCTAGTGCAG”, for which the binding signal was 15700 fluorescence intensity (a.u.).

“GCTCCACCTACTCCGCTCCCCTCTGCTCGGCTGCTCCCATCGGAGTCACCTAGTGCAG”: the binding signal was 8470 fluorescence intensity (a.u.).

For the sequence “TCTGAAGATGAGAGAGAGCTCACAGTTTATGGTTTTTGTACGGAGTCACCTAGTGCAG”, the binding signal was 8830 fluorescence intensity (a.u.).

Turning to “GCTGCCCCTTGTACTTACTTCTATCATCTTTCTTCCCACACGGAGTCACCTAGTGCAG”, the binding signal was 8880 fluorescence intensity (a.u.).

Take “TGTTTGACTTTTTTCTTGGTTAAAATTCTTTAAATTTGATCGGAGTCACCTAGTGCAG”: the binding signal is 18900 fluorescence intensity (a.u.).

Consider “CTTTTCTCATCCCTTTTGTTTCTTCACTCCGGCTCACCGCCGGAGTCACCTAGTGCAG”, for which the binding signal was 8230 fluorescence intensity (a.u.).

Turning to “GTACTCCCTCCGTTTCGAAATATTTAACACCGTTGACTTTCGGAGTCACCTAGTGCAG”, the binding signal was 17400 fluorescence intensity (a.u.).

Turning to “TTGTTACTTTAATTTGTACATCATCATGCGGGTCCGTATACGGAGTCACCTAGTGCAG”, the binding signal is 16600 fluorescence intensity (a.u.).

With “AACACCGTTCCTCCGCCGCGCCGTCATTGCCACCGGCCTCCGGAGTCACCTAGTGCAG”, the binding signal is 9730 fluorescence intensity (a.u.).

Turning to “TGTTTTCTGTTCTTTGTTGACTTTAAGTCGCTAAATTTTGCGGAGTCACCTAGTGCAG”, the binding signal is 11500 fluorescence intensity (a.u.).

As to “GGAACGGCCAGCGGCGGCGGCGGGTAGGGTGGGGTGGGGCCGGAGTCACCTAGTGCAG”, the binding signal was 21600 fluorescence intensity (a.u.).

Consider “TATAATTTTGTGCTAATATGCATTTTCCTTGTTTTGTTTACGGAGTCACCTAGTGCAG”, for which the binding signal was 11300 fluorescence intensity (a.u.).

As to “GGTTTTTTCGGTTTTCGGTTGTCAGTTCGGTTTCTGTTTTCGGAGTCACCTAGTGCAG”, the binding signal was 15400 fluorescence intensity (a.u.).

With “CCCGGCGGCCCGATCACCACCTGCCCGAACACCATCCTCCCGGAGTCACCTAGTGCAG”, the binding signal is 8530 fluorescence intensity (a.u.).

With “CAGTTTCCACCCTGGGTGGGGTGGGGCCCACCTGTCGGGGCGGAGTCACCTAGTGCAG”, the binding signal was 9940 fluorescence intensity (a.u.).

With “TTTTCAGTAGATAACATCGTTGACTTTTCAACGAATATTTCGGAGTCACCTAGTGCAG”, the binding signal was 14400 fluorescence intensity (a.u.).

Take “ACCACTTGGCTTTCTTTCTTTTATCCGGTTAGTTCCGGCGCGGAGTCACCTAGTGCAG”: the binding signal is 8090 fluorescence intensity (a.u.).

In the case of “GCTATGTAATGTCCCATCCGTGCTGTATAGTTTGGGTTTTCGGAGTCACCTAGTGCAG”, the binding signal is 17200 fluorescence intensity (a.u.).

As for “GTCTGTGAATGTTTTATTTGCCTTGTCTGAACTATCTTTACGGAGTCACCTAGTGCAG”, the binding signal is 11400 fluorescence intensity (a.u.).

In the case of “GTCGTCGTCTTCGTCTCGAGTTCTTGGTTGGTTGGATCTACGGAGTCACCTAGTGCAG”, the binding signal was 19400 fluorescence intensity (a.u.).

In the case of “ATTTATTAGTTTGATCCCTCTTTTATCACCATGTATTGCCCGGAGTCACCTAGTGCAG”, the binding signal was 8570 fluorescence intensity (a.u.).

On to “CAGTGTATATTTCAGTGTATATTTGGTAGATTTGGTAGTACGGAGTCACCTAGTGCAG”, for which the binding signal is 8310 fluorescence intensity (a.u.).
